In PubChem BioAssay one finds composite z-score and z-score data, which are given here for five molecules.

Test [1] can be described thus: binders of probe aFSTL3 on microarray, primary screen, stem cell growth factor project, biochemical, small-molecule microarray, fluorescence 635/667 (AID 1064).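 Note: measures binding of the biotinylated anti-FSTL3 antibody to printed compounds.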 The following applies: higher = more signal.
Test [2] can be described thus: binders from COS7 lysate, DM2A8 probe, primary screen, torsin A project, cell lysate, small-molecule microarray, fluorescence 635/667 (AID 1065). Particulars: higher = more signal, COS7 lysate expressing mutant human TOR1A.
A short description of test [3]: binders of probe aFGF2 on microarray, primary screen, stem cell growth factor project, biochemical, small-molecule microarray, fluorescence 635/667 (AID 1067).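 Note: measures binding of biotinylated aFGF2 protein to printed compounds on slides; z-score merges feature fluorescence and signal-to-noise across triplicate slides.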 The following applies: higher = more signal.
Test [4] in a line: binders of probe aFGF10 on microarray, primary screen, stem cell growth factor project, biochemical, small-molecule microarray, fluorescence 635/667 (AID 1071).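 Note: score merges 667 nm spot intensity and signal to noise from triplicate slides.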 The following applies: higher = more signal.
Test [5] deals with Neurogenic locus notch homolog protein 2 (Homo sapiens) (UniProt Q04721). As to the kind of experiment: Notch2 binders on small-molecule microarrays, primary screen, biochemical, small-molecule microarray, 635 nm fluorescence, stem cell growth factors (AID 1073). Particulars: Notch2 binding, higher = more signal.
Test [6] addresses Pro-neuregulin-1, membrane-bound isoform (Homo sapiens) (UniProt Q02297). Kind of test: NRG1 binders on small-molecule microarrays, primary screen, psychiatric disease protein project, biochemical, small-molecule microarray, fluorescence 635/667 (AID 1075).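 Note: score combines 667 nm spot fluorescence with signal to noise.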 The following applies: NRG1 binding, 635 nm fluorescence, higher = more signal.
Test [7] deals with Neuregulin-1 EGF-like domain. As to the kind of experiment: binders of neuregulin-1 EGF-like domain, primary screen, biochemical, small-molecule microarray, 635 nm fluorescence (AID 1081).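 Note: binding of the protein to compounds printed on small-molecule microarray slides.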 The following applies: small-molecule microarray binding, higher = more signal.
Test [8] can be described thus: FRG1 promoter luciferase signal modulators, primary screen, FRG1 inhibition for FSHD, cell-based, C2C12 myotubes, firefly/Renilla luciferase, luminescence (AID 1084). The following applies: higher = more signal, called active from +8 up or from −8 down.
A short description of test [9]: binders of probe aFST on microarray, primary screen, stem cell growth factor project, biochemical, small-molecule microarray, fluorescence 635/667 (AID 1086).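 Note: score merges 667 nm fluorescence with signal-to-noise of each printed compound spot.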 Particulars: higher = more signal.
The nature of test [10]: binders of probe aHhip on microarray, primary screen, stem cell growth factor project, biochemical, small-molecule microarray, fluorescence 635/667 (AID 1087).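 Note: score merges spot fluorescence at 667nm with spot signal to noise ratio.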 Particulars: higher = more signal.
The test system of test [11] is PRMT1 (protein arginine N-methyltransferase 1). Kind of test: PRMT1 binders on small-molecule microarrays, primary screen, biochemical, small-molecule microarray, 635 nm fluorescence (AID 1088).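 Note: binding of Prmt1 protein to compounds spotted on small-molecule microarray slides.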 Particulars: small-molecule microarray binding, higher = more signal.
Test [12] can be described thus: yeast growth modulation, basal conditions, primary screen, YJM789 clinical isolate, OD600, 24 h (AID 1089).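 Note: growth of clinical yeast isolate S. cerevisiae YJM 789 seeded 1000 cells per well; test concentration not given here.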 Particulars: S. cerevisiae YJM789 growth, higher = more signal, called active from +8 up or from −8 down.
Test [13] in a line: fission yeast growth modulation, primary screen, strain 972, OD600, 24 h, no modulator (AID 1090).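 Note: basal condition with compound alone and no growth modifier present; test concentration not given here.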 The following applies: S. pombe 972 growth, higher = more signal, called active from +8 up or from −8 down.
A short description of test [14]: S. cerevisiae growth modulation with rapamycin, primary screen, strain BY4716, OD600, 96 h (AID 1091). Note: test concentration not given here. The following applies: higher = more signal, called active from +8 up or from −8 down.
For test [15], the target named is Torsin-1A-interacting protein 2 (Homo sapiens) (UniProt Q8NFQ8). Kind of test: LULL1 binders on small-molecule microarray, primary screen, cell lysate, human LULL1 lysate, 635/667 nm fluorescence (AID 1092).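 Note: probe is lysate of COS7 cells overexpressing human LULL1; score merges per-feature 667 nm fluorescence with signal-to-noise.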 The following applies: hLULL1 lysate binding, 635 nm fluorescence, higher = more signal.
A short description of test [16]: E. coli growth modulation, two-sided OD650, primary screen, E. coli filamentation project, strain DRC41, 24 h (AID 1093).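 Note: MC1000 strain lacking acrAB efflux and sulA so SOS filamentation is blocked; test concentration not given here.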 The following applies: OD650, 24 h, higher = more signal, called active from +8 up or from −8 down.
A short description of test [17]: small-molecule microarray binders of probe aLefty2, primary screen, biochemical, biotinylated probe, 635/667 nm fluorescence (AID 1094).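 Note: score merges spot fluorescence near 667 nm with spot signal-to-noise ratio.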 The following applies: higher = more signal.
Test [18] relates to Noggin (protein binding on small-molecule microarray). Kind of test: Noggin binders on small-molecule microarray, primary screen, biochemical, 635/667 nm fluorescence (AID 1095).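 Note: score merges 667 nm feature fluorescence with signal to noise over triplicate slides.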 Particulars: 635 nm fluorescence, higher = more signal.
Test [19] has as its target Neurogenic locus notch homolog protein 3 (Homo sapiens) (UniProt Q9UM47). Kind of test: NOTCH3 binders on small-molecule microarray, primary screen, biochemical, 635/667 nm fluorescence (AID 1096). The following applies: NOTCH3 binding, 635 nm fluorescence, higher = more signal.
Test [20] in a line: small-molecule microarray binders of probe aEGFR, primary screen, biochemical, biotinylated probe, 635/667 nm fluorescence (AID 1097).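 Note: probe is a biotinylated anti-EGFR antibody binding compounds printed on slides; score combines fluorescence near 667 nm and signal to noise of each spot.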 The following applies: higher = more signal.

Molecules are shown by their SMILES. The source made the active and inactive calls.

Sequence of Torsin-1A-interacting protein 2 (Homo sapiens) (Q8NFQ8 whole entry, looked up): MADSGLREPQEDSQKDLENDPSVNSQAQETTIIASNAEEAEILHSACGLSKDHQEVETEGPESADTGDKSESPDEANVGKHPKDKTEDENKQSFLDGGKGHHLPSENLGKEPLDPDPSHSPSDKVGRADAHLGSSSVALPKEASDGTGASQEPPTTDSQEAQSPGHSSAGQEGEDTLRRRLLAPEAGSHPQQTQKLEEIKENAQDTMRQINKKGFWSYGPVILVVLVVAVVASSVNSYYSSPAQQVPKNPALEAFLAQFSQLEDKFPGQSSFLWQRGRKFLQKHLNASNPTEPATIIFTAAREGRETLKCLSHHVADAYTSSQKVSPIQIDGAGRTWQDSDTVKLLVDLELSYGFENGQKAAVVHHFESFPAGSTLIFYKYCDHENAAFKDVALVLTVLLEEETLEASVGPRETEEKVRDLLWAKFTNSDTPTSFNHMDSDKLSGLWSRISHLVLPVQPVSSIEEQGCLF
Sequence of Neurogenic locus notch homolog protein 2 (Homo sapiens) (Q04721 whole entry, looked up, canonical isoform): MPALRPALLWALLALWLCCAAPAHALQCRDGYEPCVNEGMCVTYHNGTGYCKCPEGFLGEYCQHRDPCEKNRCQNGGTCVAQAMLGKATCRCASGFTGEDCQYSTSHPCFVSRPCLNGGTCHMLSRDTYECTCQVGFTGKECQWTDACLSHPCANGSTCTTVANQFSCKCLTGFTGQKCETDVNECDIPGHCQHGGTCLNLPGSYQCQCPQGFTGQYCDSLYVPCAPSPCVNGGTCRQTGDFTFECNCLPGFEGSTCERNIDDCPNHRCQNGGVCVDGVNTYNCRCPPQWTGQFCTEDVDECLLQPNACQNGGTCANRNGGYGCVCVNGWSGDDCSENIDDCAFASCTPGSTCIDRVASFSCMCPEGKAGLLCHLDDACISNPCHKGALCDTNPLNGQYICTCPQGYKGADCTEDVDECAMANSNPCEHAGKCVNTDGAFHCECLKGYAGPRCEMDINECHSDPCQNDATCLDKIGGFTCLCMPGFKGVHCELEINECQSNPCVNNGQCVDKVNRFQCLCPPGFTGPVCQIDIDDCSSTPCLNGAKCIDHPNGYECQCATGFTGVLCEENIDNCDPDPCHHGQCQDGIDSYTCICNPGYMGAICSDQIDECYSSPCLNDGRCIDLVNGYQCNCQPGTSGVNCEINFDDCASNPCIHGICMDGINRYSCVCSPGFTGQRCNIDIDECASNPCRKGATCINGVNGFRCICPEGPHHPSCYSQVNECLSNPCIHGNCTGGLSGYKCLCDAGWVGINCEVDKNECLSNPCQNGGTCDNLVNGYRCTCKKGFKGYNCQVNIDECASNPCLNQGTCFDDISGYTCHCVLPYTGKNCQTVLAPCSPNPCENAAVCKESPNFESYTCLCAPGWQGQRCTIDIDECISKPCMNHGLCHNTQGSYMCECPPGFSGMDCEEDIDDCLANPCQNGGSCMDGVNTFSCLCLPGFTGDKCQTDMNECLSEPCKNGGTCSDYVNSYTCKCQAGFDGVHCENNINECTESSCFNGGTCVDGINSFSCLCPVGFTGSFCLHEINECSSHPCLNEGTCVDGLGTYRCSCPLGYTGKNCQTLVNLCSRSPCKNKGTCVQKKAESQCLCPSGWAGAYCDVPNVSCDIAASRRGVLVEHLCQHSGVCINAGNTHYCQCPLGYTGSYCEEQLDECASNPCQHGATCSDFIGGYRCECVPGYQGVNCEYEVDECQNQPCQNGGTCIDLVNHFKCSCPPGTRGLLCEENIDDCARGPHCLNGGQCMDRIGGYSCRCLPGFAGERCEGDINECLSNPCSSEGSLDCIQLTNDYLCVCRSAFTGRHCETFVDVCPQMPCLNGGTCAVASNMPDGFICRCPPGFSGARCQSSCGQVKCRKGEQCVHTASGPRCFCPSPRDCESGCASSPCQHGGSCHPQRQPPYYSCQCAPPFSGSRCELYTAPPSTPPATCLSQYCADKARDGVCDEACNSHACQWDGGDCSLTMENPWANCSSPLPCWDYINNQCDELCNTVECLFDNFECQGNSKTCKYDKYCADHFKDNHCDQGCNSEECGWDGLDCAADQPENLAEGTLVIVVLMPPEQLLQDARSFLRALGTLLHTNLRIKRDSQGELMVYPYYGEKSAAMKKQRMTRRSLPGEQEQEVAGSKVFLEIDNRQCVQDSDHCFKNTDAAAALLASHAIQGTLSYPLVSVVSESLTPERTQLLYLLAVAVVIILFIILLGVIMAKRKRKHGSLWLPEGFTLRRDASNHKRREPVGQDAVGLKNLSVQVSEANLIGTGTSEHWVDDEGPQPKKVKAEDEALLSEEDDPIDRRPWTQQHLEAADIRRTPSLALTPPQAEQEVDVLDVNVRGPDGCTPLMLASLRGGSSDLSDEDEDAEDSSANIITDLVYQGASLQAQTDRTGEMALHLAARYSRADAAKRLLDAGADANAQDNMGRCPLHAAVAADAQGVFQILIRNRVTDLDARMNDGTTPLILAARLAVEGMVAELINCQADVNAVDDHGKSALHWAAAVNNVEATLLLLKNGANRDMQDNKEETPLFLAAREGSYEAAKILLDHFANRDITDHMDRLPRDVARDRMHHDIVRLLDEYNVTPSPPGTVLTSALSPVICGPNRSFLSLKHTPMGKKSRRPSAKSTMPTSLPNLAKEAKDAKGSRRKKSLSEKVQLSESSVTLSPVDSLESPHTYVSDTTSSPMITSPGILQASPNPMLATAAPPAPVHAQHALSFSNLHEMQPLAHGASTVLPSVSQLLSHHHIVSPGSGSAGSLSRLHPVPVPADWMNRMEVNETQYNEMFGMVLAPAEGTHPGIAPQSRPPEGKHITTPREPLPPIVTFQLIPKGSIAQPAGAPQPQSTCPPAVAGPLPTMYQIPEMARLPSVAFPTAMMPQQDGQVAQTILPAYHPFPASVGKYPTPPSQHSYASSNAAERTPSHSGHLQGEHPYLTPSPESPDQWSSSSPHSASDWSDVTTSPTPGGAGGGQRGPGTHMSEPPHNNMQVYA
Sequence of Pro-neuregulin-1, membrane-bound isoform (Homo sapiens) (Q02297 whole entry, looked up, the tested form may be a part, canonical isoform): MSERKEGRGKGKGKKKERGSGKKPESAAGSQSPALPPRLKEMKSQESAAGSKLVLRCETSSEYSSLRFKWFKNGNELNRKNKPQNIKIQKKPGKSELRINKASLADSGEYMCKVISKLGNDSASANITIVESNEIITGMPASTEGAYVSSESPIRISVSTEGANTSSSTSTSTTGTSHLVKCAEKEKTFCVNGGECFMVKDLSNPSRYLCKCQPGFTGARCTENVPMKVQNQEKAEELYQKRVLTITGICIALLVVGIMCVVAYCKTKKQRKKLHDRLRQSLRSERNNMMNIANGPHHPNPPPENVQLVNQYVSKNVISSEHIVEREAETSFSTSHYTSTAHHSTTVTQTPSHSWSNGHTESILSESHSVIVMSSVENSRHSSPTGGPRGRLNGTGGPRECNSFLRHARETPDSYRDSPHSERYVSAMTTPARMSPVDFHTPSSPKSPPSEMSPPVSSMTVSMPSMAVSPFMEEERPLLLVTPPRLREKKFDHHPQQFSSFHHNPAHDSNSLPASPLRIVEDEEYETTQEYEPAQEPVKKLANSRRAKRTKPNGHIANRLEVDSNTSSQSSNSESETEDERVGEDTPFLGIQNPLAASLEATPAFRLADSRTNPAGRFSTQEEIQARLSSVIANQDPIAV

In the case of `O=C1C[C@@](C(=O)O)(c2ccc([N+](=O)[O-])cc2)[C@@H](c2ccc(CO)cc2I)N1C1CCCCC1`, the composite z-score in [1] was 0.0508; in test [2], 0.0298; in test [3] it was -0.0256; in test [4], 0.798; in [5], 1.11; in [6], 1.39. The composite z-score came to 0.94 in test [7]; 0.797 in test [9]; 0.12 in test [10]; 0.222 in test [11]; 2.54 in test [15]; 0.0539 in test [17]. The results for the composite z-score in test [18], in test [19] and in test [20] were 0.373, 1.06 and -0.0828, respectively. In addition, the z-score in test [8] was -1.26 (inactive); in test [12], -1.09 (inactive); in test [13] it was -6.54 (inactive); in test [14], 0.173 (inactive); in test [16], 2.15 (inactive).

Consider `O=C(CS)NCCCCCNC(=O)[C@H]1C[C@H]2C(=O)N[C@@H](Cc3ccccc3)C(=O)N2[C@H]1c1cccc(OCCO)c1`, for which the composite z-score in test [1] is 0.0238; in test [2], 1.31; in [3], -0.0195; in test [4], 1.16; in test [5], 0.617; in test [6], 0.244. Also, the composite z-score is 1.33 in test [7]; 0.551 in test [9]; -0.156 in test [10]; 1.52 in test [11]; 2.55 in test [15]; 0.0669 in [17]. Also, the composite z-score in test [18] was found to be 1.44; in test [19], 1.09; in test [20], 0.12. In addition, the z-score in test [8] is -0.676 (inactive); in test [12], -3.02 (inactive); in test [13] it was -0.991 (inactive); in test [14] it was -0.276 (inactive); in test [16] it was 1.94 (inactive).

On to `O=c1cccc(-c2ccc3ccccc3c2)o1`, for which the composite z-score was 0.636 in test [1]; -0.0452 in test [2]; 0.114 in test [3]; -0.183 in test [4]; -0.383 in [5]; -0.288 in test [6]. For the same molecule, the composite z-score in test [7] is -0.602; in test [9] it was 0.389; in test [10], -0.0022; in [11], -0.387; in test [15] it was -0.0751; in test [17], 0.0673. Also, the composite z-score in [18] was -0.0993; in test [19], -0.349; in [20], -0.138. Further, the z-score in test [8] is 7.42 (inactive); in test [12], -11.9 (active); in [13], -15 (active); in test [14], -3.02 (inactive); in [16], 1.82 (inactive).

With `O=C1O[C@@H](c2ccccc2)[C@@H](c2ccccc2)N2[C@@H](c3ccc(O)cc3)[C@]3(C(=O)Nc4ccccc43)[C@@H](C(=O)N3CCCCCCC3)[C@H]12`, the composite z-score was found to be 3.65 in [1]; 1.15 in [2]; 0.937 in test [3]; 0.525 in [4]; 0.519 in test [5]; 2.22 in test [6]. Besides, the composite z-score came to 1.35 in [7]; 2.99 in [9]; 1.07 in [10]; 1.54 in test [11]; 4.32 in test [15]; 1.54 in test [17]. In addition, the results for the composite z-score in test [18], in test [19] and in test [20] were 0.589, 0.896 and 1.13, respectively. The z-score was -4.16 (inactive) in test [8]; 0.964 (inactive) in [12]; 0.295 (inactive) in test [13]; 1.9 (inactive) in test [14]; 0.271 (inactive) in [16].

On to `O=C1C[C@@](C(=O)O)(c2ccc([N+](=O)[O-])cc2)[C@@H](c2ccc(CO)cc2I)N1CC12CC3CC(CC(C3)C1)C2`, for which the composite z-score is 0.525 in [1]; 0.773 in test [2]; -0.124 in [3]; 0.14 in test [4]; 1.41 in [5]; 1.48 in test [6]. The composite z-score in test [7] was 0.843; in test [9], 0.806; in test [10], 0.0497; in [11], 1.47; in test [15], 2.79; in test [17] it was -0.0096. Besides, the composite z-score in [18] is 0.0251; in [19], 1.06; in test [20] it was -0.0056. The z-score in test [8] is -1.55 (inactive); in test [12] it was -0.12 (inactive); in test [13], -3.03 (inactive); in test [14], 5.6 (inactive); in [16] it was 0.177 (inactive).
